Screening results from PubChem.
IL1B secr inh = qHTS for Inhibitors of Inflammasome Signaling: IL-1-beta AlphaLISA Primary Screen; THP-1 LPS/ATP IL-1B secretion, AlphaLISA, 16 h; stronger effect = lower value; activity change, % at 57.5 µM; actives 4.7% (n = 360,000); in the data active means activity change below about -50%; inconclusive means mostly about -30% to -49%
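THP-1 cells pretreated 1 hr with compounds (up to 57.5 uM final), then stimulated with LPS (250 ng/mL final) plus ATP (1.25 mM final); secreted IL-1B measured by AlphaLISA after 16 hr, decreased signal indicating inhibition.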
TDP1 cell noCPT = qHTS for Inhibitors of human tyrosyl-DNA phosphodiesterase 1 (TDP1): qHTS in cells in absence of CPT. DT40 Tdp1-/- hTDP1 cells, no CPT, ATP luminescence, 48 h. Potency, µM (titrated, usually from 46.2 µM), without a hit: at the highest dose activity change, negative = growth inhibition, usual class: inhibitors. actives 15% (n = 420,000). AID 686978, 2013; further: potency means the concentration at half of the fitted maximal effect; nearly all actives have a fitted effect of over 55% in size
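Stably hTDP1-transfected Tdp1-null chicken DT40 cells were treated with library compounds minus camptothecin and grown for at least 48 hr at 37 °C, after which cellular ATP was quantified by luminescence.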
HT1080-NT tox = qHTS for induction of synthetic lethality in tumor cells producing 2HG: qHTS for the HT-1080-NT fibrosarcoma cell line. HT-1080-NT fibrosarcoma viability, CellTiter-Glo ATP luminescence, 48 h. Potency, µM (titrated, usually from 46.1 µM), for the others: at the top dose activity, negative = less viability, usual class: cytotoxic. actives 1.6% (n = 360,000). AID 686970, 2013;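 further: NT is the 2HG producing partner of a matched IDH1 knockdown line; potency means the concentration at half of the fitted maximal effect; 0% = DMSO-treated cells and -100% = media-only wells without cells; nearly all actives have a fitted effect of over 55% in size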
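Compounds were tested in concentration-response format on HT-1080-NT cells for 48 hours at 37 degrees C. Cell viability came from CellTiter-Glo luminescence; curves were classified by r2, response magnitude and activity.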
DT40 TDP1 CPT = qHTS for Inhibitors of human tyrosyl-DNA phosphodiesterase 1 (TDP1): qHTS in cells in presence of CPT. Potency, µM (titrated, usually from 46.2 µM), for inactives: top-dose activity change, negative = growth inhibition, usual class: inhibitors. chicken DT40 Tdp1-/-;hTDP1 cells + 20 nM CPT, ATP luminescence, 48 h. actives 12% (n = 420,000); further: potency means the concentration at half of the fitted maximal effect; nearly all actives have a fitted effect of over 55% in size
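Chicken DT40 Tdp1-/- cells complemented with human TDP1, 400 cells/well, exposed to compounds plus 20 nM camptothecin for at least 48 h at 37 C; viability read as ATP content by CellTiter-Glo luminescence.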
HT1080 IDH1KD tx = qHTS for induction of synthetic lethality in tumor cells producing 2HG: qHTS for the HT-1080-IDH1KD cell line | HT-1080 IDH1 knockdown viability, ATP luminescence, 48 h | Potency, µM (highest dose often 46.1 µM), inactives show at the highest dose activity, negative = toxicity, actives largely listed as cytotoxic | actives 2% (n = 360,000) | AID 686971, 2013;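 further: potency means the concentration at half of the fitted maximal effect; 0% = DMSO wells and -100% = cell-free medium wells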
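% activity derives from luminescence (CellTiter-Glo), normalised to DMSO and no-cell wells. HT-1080-IDH1KD cells, 750/well, had 48 h compound exposure at 37 °C.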
The depositor's hits bear a star; ? = inconclusive; . = no result shown; [ ] = dose if it differs, or a comment. Shown are actives, neighbours in structure and some others; about 19% of the full set was active somewhere. Unless noted, the call rests on the fitted dose curve; in most records, active means well fitted curve in the direction sought with a large enough effect; inconclusive means small, poorly fitted or top-dose-only effect, or another doubt; inactive means no such curve, though single readings can be large; an effect the other way counts as inactive or inconclusive. Unless noted, on the % scale 0 is the no-effect control and ±100 the full control effect.

SMILES	IL1B secr inh	TDP1 cell noCPT	HT1080-NT tox	DT40 TDP1 CPT	HT1080 IDH1KD tx
Cc1ccc(CS(=O)(=O)c2ccc(C(=O)N3CCN(c4ccccn4)CC3)cc2[N+](=O)[O-])cc1	?	25.9µM*	?	9.2µM*	?
Cn1cc(-c2ccccc2C(N)=O)c(=O)c2cc(Cl)ccc21	24.0	-24.0%	5.4%	1.0%	5.3%
COc1ccc(CNC(=O)c2ccc(Cl)c(S(=O)(=O)N3CCOCC3)c2)cc1OC	7.0	7.31µM*	-13.3%	9.2µM*	-12.6%
CCOC(=O)C1CCN(C(=O)c2cc3c(=O)n4ccccc4nc3n2C)CC1	5.6	1.7%	-8.6%	0.8%	14.3%
CCn1c(=NC(=O)CSC(C)=O)sc2cc(F)ccc21	-14.4	18.4µM*	-9.6%	?	-9.6%
Cc1cccc(OCC(=O)Nc2ccc(S(=O)(=O)Nc3onc(C)c3C)cc2)c1C	6.2	?	-6.6%	-3.1%	-17.1%
COC(=O)Cc1c(C)c2ccc(OCC(=O)N(C)C)cc2oc1=O	-1.8	3.0%	?	-4.3%	?
CS(=O)(=O)c1ccc2nc(NC(=O)c3cccs3)sc2c1	62.4	?	?	11.6µM*	23.1µM*
COC(=O)/C(=C\Nc1cccc(Cl)c1C)c1ncc(C(F)(F)F)cc1Cl	-5.1	?	17.1%	1.7%	10.5%
Cc1ccc(S(=O)(=O)N2CCC(C(=O)Nc3ccccc3N3CCCC3)CC2)cc1	-9.9	-3.3%	-11.6%	-19.7%	-5.1%
CCc1cc2c(SCC(=O)NC(=O)c3cccn3C)ncnc2s1	55.2	?	-17.4%	5.3%	?
COc1ccc(CN(C)CC2CCCN(CCc3ccc(Cl)cc3)C2)cc1OC (centres undefined)	-86.3*	?	29.1µM*	?	16.4µM*
Cc1ccc(OCC(=O)Nc2ccc(N3CCN(C(=O)c4ccc(C)cc4)CC3)cc2)cc1	-7.4	?	-14.9%	-26.8%	-1.4%
CCOc1cccc(C(=O)Nc2ccc3oc(-c4cccnc4)nc3c2)c1	?	?	6.7%	?	5.9%
C=C(C)COc1ccc2c(C)c(CC(=O)N3C[C@H]4C[C@@H](C3)c3cccc(=O)n3C4)c(=O)oc2c1C	-7.9	18.4µM*	11.3%	14.6µM*	9.8%
Cc1ccccc1C(=O)NC(=S)N(CCO)Cc1ccccc1	-9.3	-25.1%	7.8%	2.9%	12.4%
O=C(COC(=O)Cc1ccc(Br)cc1)NCc1ccccc1	21.7	-17.9%	2.7%	-22.1%	2.8%
O=C(Nc1cccc(-c2ccc(N3CCOCC3)nn2)c1)c1ccccc1Cl	-8.9	-21.6%	-3.9%	-29.8%	4.8%
O=C(Nc1cc(S(=O)(=O)N2CCCCC2)ccc1Cl)c1ccccc1NS(=O)(=O)c1ccc(F)cc1	-21.5	2.59µM*	0.581µM*	5.17µM*	?
O=C(NCc1ccco1)c1ccc(Cl)nc1	3.3	11.8%	12.0%	-11.0%	4.1%
COc1ccc(S(=O)(=O)N2CCCCC2c2cc(C(=O)Nc3ccccc3)no2)cc1 (centres undefined)	0.0	-24.7%	?	-18.2%	4.3%
Clc1ccc(-c2csc3ncnc(N4CCc5ccccc5C4)c23)cc1	20.1	20.6µM*	-2.8%	?	-9.8%
Cc1cccc(NC(=O)CSc2c3c(nc4ccccc24)CCC3)n1	-6.3	?	?	?	?
CC1CN(S(=O)(=O)c2cc(C(=O)NCCC3=CCCCC3)ccc2Cl)CC(C)O1 (centres undefined)	31.4	14.6µM*	?	18.4µM*	-17.2%
Cc1nc2ccccn2c(=O)c1NC(=O)c1ccccc1Cl	.	-16.5%	.	-7.6%	.
SMILES	IL1B secr inh	TDP1 cell noCPT	HT1080-NT tox	DT40 TDP1 CPT	HT1080 IDH1KD tx
COc1cc2c(NC3CCN(C)CC3)nc(N3CCCCC3)nc2cc1OCCCN(C)C	.	10µM*	.	3.98µM*	.
CCOC(=O)/C(=C\Nc1ccc(OC(F)(F)F)cc1)Sc1ncc(C(F)(F)F)cc1Cl	-12.4	11.6µM*	8.8%	16.4µM*	-8.4%[9.24 µM]
O=C(NCCc1ccccc1)c1ccc2nc(N3CCOCC3)sc2c1	8.0	?	-2.0%	-7.1%	4.4%
Cc1ccc(NNC(=O)c2cc(C(C)(C)C)nn2Cc2ccccc2)cc1	?	?	-7.7%	-18.4%	-10.5%
Cc1ccc2c(c1)cc(CN(Cc1ccc3c(c1)OCO3)S(=O)(=O)c1ccccc1)c1nnnn12	13.7	20.6µM*	6.5%	?	6.5%
O=C(N/N=C/c1ccco1)c1ccc(N2CCCC2=O)cc1	9.8	?	14.4%	10.4%	5.9%
CSc1nc2ccc(NC(=O)c3cccs3)cc2s1	-24.6	?	0.0%	?	-21.7%
COc1ccc(S(=O)(=O)N2CCCCC2c2cc(C(=O)Nc3ccc(OC)cc3C)no2)cc1 (centres undefined)	9.1	18.4µM*	-2.0%	16.4µM*	0.7%
O=C(Nc1ccc2oc(-c3ccccc3)nc2c1)c1cccs1	-18.8	?	-16.0%	?	-10.5%
Nc1ccc(N2CCCCC2)c2nonc12	8.5	16.4µM*	?	25.9µM*	-12.3%
N#CC1=C2SC=C(c3ccc(Br)cc3)N2CCCC1=O	-11.9	23.1µM*	-27.8%	?	-3.3%
CN1CCN(c2nc(NCCOC34CC5CC(CC(C5)C3)C4)nc(OCC(F)(F)F)n2)CC1	-80.2*	?	9.4%	?	13.2%
CCC/C=C1/CCCOC(C(=O)NCc2ccc(S(C)(=O)=O)cc2)(C(F)(F)F)C1 (centres undefined)	5.6	-10.1%	10.7%	9.4%	9.0%
Cc1ccc(NC(=O)CNC(=O)c2cccs2)cc1S(=O)(=O)Nc1ccc(Cl)cc1	?	-2.5%	-28.9%	24.5%	?
Cc1ccc(Cn2ncc3c(N4CCN(Cc5ccc(Cl)cc5)CC4)ncnc32)cc1	13.5	16.4µM*	-2.3%	18.4µM*	-12.0%
CCCCCc1c(-c2cccc(OC)c2)ncn1CCc1ccccc1OC	-85.5*	7.31µM*	20.6µM*	8.2µM*	?
Cc1cc2c(cc1C)CSC(c1c(O)ccc3ccccc13)SC2	-78.2*	?	23.1µM*	?	?
CN(Cc1ccccc1)C(=O)c1cc2cc(F)ccc2[nH]1	45.2	?	-11.2%	-24.1%	-12.9%
O=C1S/C(=C/c2ccccc2)C(=O)N1CC(O)Cn1c2ccccc2c2ccccc21 (centres undefined)	-14.0	23.1µM*	-9.1%	23.1µM*	0.2%
Fc1ccc(Sc2ccccc2CNC2=NCCN2)cc1	?	18.4µM*	-17.2%	11.6µM*	?
COC(=O)c1ccc(C(=O)N2CCc3c(C(=O)NC(C)c4ccco4)c(OC)cc(=O)n3CC2)cc1 (centres undefined)	.	-3.8%	.	-1.3%	.
